Consider five compounds from PubChem BioAssay AID2016 (NMMLSC, 2009).

Each structure is given as a SMILES string. Screen size: about 330,000 compounds; about 1,700 (0.52%) were called active.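 The calls were made as follows: active = GFP response versus DMSO above a set limit, roughly screen mean plus 3 SD (cut at about 180% in these data); inconclusive = fewer than 70 cells counted for a yeast strain; inactive = the rest.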 This excerpt belongs to a sample that is enriched for actives.

The assay in a line: modulators of MEP2-GFP levels in yeast, primary screen, S. cerevisiae, multiplex flow cytometry, MLPCN library (AID 2016).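 Also: median GFP fluorescence of the barcode-gated MEP2-GFP cells per well.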 The conditions noted are these: S. cerevisiae MEP2-GFP strain, 3 h, at 10 µM, active compounds read high.
With `COC1=CC=C2[C@H]3Cc4ccc(OC)c5c4[C@@]2(CCN3C)C1O5` (stereo not given in full), the GFP response vs DMSO was 106% (inactive).

In the case of `Cc1cccc2c(CCN)c[nH]c12`, the GFP response vs DMSO was 105% (inactive).

With `NCCc1c[nH]c2ccc(O)cc12`, the GFP response vs DMSO is 206% [may fluoresce violet] (active).

Regarding `C/C(CCc1c[nH]c2ccccc12)=N\O`, the GFP response vs DMSO is 105% (inactive).

Take `CCCOC(=O)C1C2c3ccccc3C(c3ccccc32)C1C(=O)O` (stereo not given): the GFP response vs DMSO is 99.1% (inactive).
